Source: publication PMC7862700, “An all-to-all approach to the identification of sequence-specific readers for epigenetic DNA modifications on cytosine”

Columns and labels:
Assay in all cases: DAPPL (digital affinity profiling via proximity ligation, sequencing); 10 mM Tris-HCl pH 7.5, 50 mM NaCl, 1 mM DTT, 4% glycerol, room temperature, 30 min; GST-TFs on glutathione beads, 16-mer random dsDNA library, 0.1% formaldehyde crosslink after washing; high values mean tight binding
Settings in all cases: protein: recombinant; tags: N-terminal GST; dsDNA, one strand shown
FLI1 = biological target: T1, FLI1 (Homo sapiens, UniProt Q01543 1-452)
T1 sequence: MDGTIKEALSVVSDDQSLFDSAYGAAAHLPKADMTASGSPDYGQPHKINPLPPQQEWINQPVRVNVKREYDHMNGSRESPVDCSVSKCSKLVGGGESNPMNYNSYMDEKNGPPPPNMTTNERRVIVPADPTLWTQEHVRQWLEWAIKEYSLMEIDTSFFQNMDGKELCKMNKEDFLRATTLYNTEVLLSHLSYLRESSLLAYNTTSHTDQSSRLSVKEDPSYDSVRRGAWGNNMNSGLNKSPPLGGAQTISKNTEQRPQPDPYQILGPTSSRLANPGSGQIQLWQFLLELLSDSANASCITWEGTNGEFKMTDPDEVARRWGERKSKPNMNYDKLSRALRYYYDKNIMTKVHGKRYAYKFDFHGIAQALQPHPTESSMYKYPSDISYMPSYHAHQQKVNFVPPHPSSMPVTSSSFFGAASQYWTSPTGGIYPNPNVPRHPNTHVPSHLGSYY
Summary of the method: (§1)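 Human transcription factors were made in yeast as GST fusions, captured on glutathione beads and barcoded with DNA. With a tag-only sample included, the pool was incubated with 200 nmole of a random double-stranded 16-mer DNA library in Tris/NaCl/DTT/glycerol buffer at room temperature for 30 min, then crosslinked with 0.1% formaldehyde after washing, ligated by proximity, amplified and sequenced. For binding signal, each hexamer's read frequency for a factor is divided by its frequency for the tag-only sample.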

ELK1 = biological target: T2, ELK1 (Homo sapiens, UniProt P19419 1-428)
T2 sequence: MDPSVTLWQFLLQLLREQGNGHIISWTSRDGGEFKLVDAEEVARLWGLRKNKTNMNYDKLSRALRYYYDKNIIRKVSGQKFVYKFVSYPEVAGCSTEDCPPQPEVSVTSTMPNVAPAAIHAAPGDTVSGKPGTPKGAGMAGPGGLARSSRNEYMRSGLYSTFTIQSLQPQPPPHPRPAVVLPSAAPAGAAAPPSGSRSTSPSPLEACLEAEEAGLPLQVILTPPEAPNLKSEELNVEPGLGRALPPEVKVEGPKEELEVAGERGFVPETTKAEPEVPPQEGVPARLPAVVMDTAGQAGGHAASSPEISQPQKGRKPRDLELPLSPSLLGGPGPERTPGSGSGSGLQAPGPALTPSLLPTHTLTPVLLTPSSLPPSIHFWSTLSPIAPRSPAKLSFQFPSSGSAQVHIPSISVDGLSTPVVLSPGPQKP
Summary of the method: as §1

GABPA = biological target: T3, GABPA (Homo sapiens, UniProt Q06546 1-454)
T3 sequence: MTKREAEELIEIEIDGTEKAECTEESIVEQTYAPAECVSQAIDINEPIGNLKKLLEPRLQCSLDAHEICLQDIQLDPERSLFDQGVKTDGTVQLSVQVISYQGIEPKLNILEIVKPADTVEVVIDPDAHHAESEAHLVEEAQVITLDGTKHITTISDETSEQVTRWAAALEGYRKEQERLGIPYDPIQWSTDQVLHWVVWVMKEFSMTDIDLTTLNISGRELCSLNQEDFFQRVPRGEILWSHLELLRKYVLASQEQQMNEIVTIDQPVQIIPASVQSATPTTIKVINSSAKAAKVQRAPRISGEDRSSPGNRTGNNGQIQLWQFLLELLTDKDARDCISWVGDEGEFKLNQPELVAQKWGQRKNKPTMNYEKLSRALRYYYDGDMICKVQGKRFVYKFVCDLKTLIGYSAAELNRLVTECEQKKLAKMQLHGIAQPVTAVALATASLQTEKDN
Summary of the method: as §1

ERG = biological target: T4, ERG (Homo sapiens, UniProt P11308 1-479)
T4 sequence: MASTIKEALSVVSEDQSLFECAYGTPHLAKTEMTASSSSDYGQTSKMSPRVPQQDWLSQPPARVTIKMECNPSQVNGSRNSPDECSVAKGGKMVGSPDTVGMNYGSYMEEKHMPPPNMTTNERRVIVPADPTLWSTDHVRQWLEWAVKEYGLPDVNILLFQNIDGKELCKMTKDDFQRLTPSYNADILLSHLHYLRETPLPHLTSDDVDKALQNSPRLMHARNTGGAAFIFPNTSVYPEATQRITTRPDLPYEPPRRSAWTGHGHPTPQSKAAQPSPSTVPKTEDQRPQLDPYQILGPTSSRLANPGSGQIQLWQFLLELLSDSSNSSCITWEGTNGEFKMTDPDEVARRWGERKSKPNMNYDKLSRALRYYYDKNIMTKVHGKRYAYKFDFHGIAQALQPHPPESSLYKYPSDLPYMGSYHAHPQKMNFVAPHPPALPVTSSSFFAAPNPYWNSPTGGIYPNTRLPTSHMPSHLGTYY
Summary of the method: as §1

ELF1 = ELF1 (Homo sapiens, UniProt P32519 1-619)
Summary of the method: as §1

EHF = biological target: T5, EHF (Homo sapiens, UniProt Q9NZC4 1-300)
T5 sequence: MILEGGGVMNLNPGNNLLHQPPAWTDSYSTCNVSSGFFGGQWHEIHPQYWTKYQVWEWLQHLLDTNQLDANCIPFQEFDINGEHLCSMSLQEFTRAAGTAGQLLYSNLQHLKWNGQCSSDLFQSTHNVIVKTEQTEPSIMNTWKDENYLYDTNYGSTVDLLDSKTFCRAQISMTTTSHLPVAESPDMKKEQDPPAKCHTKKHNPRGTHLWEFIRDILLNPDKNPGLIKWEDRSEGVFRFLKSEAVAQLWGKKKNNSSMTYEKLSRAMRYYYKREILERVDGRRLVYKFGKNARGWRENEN
Summary of the method: as §1

SPI1 = SPI1 (Homo sapiens, UniProt P17947 1-270)
Summary of the method: as §1

SPIB = SPIB (Homo sapiens, UniProt Q01892 1-262)
Summary of the method: as §1

ELK3 = biological target: T6, ELK3 (Homo sapiens, UniProt P41970 1-407)
T6 sequence: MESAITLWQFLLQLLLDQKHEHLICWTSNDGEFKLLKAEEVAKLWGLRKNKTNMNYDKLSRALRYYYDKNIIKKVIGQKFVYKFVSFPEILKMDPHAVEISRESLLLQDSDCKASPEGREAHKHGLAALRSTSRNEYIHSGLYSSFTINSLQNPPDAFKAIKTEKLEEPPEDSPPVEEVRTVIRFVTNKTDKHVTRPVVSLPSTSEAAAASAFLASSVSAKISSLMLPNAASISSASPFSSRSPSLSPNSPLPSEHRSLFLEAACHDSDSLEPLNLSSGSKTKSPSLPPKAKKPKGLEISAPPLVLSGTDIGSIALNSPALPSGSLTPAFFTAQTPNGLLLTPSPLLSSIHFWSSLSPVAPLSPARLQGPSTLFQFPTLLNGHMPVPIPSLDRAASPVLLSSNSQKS
Summary of the method: as §1

FEV = biological target: T7, FEV (Homo sapiens, UniProt Q99581 1-238)
T7 sequence: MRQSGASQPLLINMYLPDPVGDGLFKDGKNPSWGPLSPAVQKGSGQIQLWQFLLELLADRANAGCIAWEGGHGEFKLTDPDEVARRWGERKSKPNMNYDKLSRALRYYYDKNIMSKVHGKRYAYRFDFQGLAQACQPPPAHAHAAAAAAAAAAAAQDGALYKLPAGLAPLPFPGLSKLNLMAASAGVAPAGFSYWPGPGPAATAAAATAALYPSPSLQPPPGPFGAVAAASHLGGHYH
Summary of the method: as §1

ETV5 = ETV5 (Homo sapiens, UniProt P41161 1-510)
Summary of the method: as §1

SPIC = biological target: T8, SPIC (Homo sapiens, UniProt Q8N5J4 1-248)
T8 sequence: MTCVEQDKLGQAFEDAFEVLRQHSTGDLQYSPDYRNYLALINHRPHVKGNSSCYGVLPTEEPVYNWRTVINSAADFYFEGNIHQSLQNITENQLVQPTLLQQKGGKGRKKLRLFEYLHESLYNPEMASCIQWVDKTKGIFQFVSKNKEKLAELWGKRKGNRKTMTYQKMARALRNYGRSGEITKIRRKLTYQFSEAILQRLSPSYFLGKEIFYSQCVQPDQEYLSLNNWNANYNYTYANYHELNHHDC
Summary of the method: as §1

ELF4 = ELF4 (Homo sapiens, UniProt Q99607 1-663)
Summary of the method: as §1

ELK4 = biological target: T9, ELK4 (Homo sapiens, UniProt P28324-2 1-405)
T9 sequence: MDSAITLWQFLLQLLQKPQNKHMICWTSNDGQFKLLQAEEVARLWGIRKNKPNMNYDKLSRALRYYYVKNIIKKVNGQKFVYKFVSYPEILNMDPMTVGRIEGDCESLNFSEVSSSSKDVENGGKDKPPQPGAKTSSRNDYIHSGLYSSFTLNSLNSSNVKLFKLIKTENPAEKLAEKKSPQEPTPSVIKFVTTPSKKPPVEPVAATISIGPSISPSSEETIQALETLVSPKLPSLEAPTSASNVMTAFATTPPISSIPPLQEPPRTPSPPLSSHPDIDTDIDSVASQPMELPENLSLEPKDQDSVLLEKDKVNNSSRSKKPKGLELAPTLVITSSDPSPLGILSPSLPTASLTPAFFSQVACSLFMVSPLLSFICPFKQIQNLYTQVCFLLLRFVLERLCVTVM
Summary of the method: as §1

ETV2 = biological target: T10, ETV2 (Homo sapiens, UniProt O00321 1-342)
T10 sequence: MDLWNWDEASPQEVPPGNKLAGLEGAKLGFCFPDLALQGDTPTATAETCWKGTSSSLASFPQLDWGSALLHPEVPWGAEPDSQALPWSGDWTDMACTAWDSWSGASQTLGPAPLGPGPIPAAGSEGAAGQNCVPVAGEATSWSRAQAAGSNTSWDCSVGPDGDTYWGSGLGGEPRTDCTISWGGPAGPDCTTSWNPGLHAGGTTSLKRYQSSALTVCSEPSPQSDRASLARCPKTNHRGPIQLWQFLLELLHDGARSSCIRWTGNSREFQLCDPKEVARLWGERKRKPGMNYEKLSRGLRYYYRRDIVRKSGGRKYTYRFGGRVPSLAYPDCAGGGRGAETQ
Summary of the method: as §1

ELF3 = biological target: T11, ELF3 (Homo sapiens, UniProt P78545 1-371)
T11 sequence: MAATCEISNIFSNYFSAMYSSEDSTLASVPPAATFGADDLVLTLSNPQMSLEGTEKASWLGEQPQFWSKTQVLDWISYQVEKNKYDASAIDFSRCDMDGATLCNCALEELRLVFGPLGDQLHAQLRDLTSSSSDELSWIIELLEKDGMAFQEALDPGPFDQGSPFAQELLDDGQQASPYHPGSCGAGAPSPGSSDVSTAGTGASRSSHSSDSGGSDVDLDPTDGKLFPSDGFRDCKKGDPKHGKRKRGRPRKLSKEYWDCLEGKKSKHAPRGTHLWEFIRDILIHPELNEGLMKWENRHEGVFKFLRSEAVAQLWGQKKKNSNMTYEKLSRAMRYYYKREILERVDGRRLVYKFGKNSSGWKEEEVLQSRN
Summary of the method: as §1

CRX = CRX (Homo sapiens, UniProt O43186 1-299)
Summary of the method: as §1

ETV1 = ETV1 (Homo sapiens, UniProt P50549 1-477)
Summary of the method: as §1

ETV1, sequence (P50549 whole entry): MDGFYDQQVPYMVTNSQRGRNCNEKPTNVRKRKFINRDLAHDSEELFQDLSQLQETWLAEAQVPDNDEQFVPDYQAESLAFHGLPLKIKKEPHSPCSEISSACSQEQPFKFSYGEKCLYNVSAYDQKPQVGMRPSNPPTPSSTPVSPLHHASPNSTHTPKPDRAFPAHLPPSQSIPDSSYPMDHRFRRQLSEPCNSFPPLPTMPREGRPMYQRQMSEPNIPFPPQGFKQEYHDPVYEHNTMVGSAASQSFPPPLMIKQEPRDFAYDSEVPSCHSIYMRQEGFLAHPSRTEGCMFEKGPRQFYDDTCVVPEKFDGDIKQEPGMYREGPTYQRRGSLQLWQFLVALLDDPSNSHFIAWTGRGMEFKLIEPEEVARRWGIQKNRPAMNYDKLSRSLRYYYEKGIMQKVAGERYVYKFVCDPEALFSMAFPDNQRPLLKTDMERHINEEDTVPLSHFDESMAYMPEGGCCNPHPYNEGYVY
SPIB, sequence (Q01892 whole entry): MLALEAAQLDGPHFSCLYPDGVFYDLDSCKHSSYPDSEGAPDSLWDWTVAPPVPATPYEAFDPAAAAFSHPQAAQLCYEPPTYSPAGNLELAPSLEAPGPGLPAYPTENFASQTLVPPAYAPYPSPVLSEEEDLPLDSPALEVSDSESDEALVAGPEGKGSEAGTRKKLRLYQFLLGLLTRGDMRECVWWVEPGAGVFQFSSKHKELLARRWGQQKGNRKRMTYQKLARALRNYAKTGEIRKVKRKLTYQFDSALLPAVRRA
ELF4, sequence (Q99607 whole entry): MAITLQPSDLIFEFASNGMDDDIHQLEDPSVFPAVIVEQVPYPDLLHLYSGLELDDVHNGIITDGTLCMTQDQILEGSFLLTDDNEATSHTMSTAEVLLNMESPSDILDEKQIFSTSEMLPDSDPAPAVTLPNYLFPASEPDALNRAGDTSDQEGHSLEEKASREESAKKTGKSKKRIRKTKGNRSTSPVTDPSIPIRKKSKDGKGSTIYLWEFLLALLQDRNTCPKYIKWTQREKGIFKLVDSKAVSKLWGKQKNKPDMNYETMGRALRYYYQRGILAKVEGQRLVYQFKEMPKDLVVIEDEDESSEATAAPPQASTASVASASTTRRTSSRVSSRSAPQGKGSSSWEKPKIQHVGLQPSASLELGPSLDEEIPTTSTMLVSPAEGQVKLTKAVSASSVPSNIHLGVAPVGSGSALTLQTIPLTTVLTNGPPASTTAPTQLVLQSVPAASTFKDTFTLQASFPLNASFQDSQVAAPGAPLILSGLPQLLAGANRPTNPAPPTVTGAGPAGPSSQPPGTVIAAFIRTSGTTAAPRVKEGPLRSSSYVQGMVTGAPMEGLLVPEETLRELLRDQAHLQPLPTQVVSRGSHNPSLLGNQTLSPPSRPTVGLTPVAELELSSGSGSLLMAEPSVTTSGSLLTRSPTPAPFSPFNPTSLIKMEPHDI
ETV5, sequence (P41161 whole entry): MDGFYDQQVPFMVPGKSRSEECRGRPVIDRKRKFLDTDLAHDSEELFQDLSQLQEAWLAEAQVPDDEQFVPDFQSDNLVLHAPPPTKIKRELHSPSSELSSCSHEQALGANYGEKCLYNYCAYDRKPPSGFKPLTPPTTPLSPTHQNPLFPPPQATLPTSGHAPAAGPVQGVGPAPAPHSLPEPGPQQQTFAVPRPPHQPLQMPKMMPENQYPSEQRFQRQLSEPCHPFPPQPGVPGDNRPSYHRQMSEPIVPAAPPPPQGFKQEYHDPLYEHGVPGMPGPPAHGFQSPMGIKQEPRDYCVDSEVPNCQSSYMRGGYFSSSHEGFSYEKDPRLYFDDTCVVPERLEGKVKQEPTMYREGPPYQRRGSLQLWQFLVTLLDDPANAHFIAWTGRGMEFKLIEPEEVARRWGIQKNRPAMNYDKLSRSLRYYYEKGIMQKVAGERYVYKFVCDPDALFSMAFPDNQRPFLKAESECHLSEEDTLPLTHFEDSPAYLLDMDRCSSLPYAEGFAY
ELF1, sequence (P32519 whole entry): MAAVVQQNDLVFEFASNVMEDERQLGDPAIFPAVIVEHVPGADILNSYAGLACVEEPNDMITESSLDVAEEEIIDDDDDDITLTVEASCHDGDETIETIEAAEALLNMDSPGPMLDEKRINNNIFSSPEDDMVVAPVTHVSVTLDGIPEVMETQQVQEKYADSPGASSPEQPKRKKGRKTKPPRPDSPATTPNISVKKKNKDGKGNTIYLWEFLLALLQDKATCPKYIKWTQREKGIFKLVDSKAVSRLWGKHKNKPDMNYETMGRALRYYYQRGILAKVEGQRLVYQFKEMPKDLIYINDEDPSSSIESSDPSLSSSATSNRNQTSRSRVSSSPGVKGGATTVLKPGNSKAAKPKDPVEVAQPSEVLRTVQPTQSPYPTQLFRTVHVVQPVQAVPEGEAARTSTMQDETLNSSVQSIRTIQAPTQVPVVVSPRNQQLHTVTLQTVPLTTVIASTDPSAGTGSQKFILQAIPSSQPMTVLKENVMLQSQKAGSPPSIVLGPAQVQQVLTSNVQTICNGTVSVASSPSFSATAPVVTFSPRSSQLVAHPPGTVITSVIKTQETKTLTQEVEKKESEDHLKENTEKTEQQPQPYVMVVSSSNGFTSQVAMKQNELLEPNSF
CRX, sequence (O43186 whole entry): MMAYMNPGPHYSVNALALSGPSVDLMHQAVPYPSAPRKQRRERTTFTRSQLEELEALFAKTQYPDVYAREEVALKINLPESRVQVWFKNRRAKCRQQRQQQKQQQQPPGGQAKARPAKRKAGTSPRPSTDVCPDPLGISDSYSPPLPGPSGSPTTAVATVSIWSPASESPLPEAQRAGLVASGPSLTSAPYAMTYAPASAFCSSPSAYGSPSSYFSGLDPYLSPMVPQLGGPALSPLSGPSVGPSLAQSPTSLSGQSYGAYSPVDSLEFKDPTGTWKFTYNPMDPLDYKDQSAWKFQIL

Sequence	binding signal (FLI1)	binding signal (ELK1)	binding signal (GABPA)	binding signal (ERG)	binding signal (ELF1)	binding signal (EHF)	binding signal (SPI1)	binding signal (SPIB)	binding signal (ELK3)	binding signal (FEV)	binding signal (ETV5)	binding signal (SPIC)	binding signal (ELF4)	binding signal (ELK4)	binding signal (ETV2)	binding signal (ELF3)	binding signal (CRX)	binding signal (ETV1)
CCGCCA	1.38 fold enrichment (6-mer frequency, TF over GST control)	1.31 fold enrichment (6-mer frequency, TF over GST control)	1.29 fold enrichment (6-mer frequency, TF over GST control)	1.3 fold enrichment (6-mer frequency, TF over GST control)	1.32 fold enrichment (6-mer frequency, TF over GST control)	1.37 fold enrichment (6-mer frequency, TF over GST control)	1.3 fold enrichment (6-mer frequency, TF over GST control)	1.09 fold enrichment (6-mer frequency, TF over GST control)	1.34 fold enrichment (6-mer frequency, TF over GST control)	1.37 fold enrichment (6-mer frequency, TF over GST control)	1.21 fold enrichment (6-mer frequency, TF over GST control)	1.37 fold enrichment (6-mer frequency, TF over GST control)	1.45 fold enrichment (6-mer frequency, TF over GST control)	1.44 fold enrichment (6-mer frequency, TF over GST control)	1.19 fold enrichment (6-mer frequency, TF over GST control)	1.48 fold enrichment (6-mer frequency, TF over GST control)	1.02 fold enrichment (6-mer frequency, TF over GST control)	1.32 fold enrichment (6-mer frequency, TF over GST control)
TTGGCC	1.22 fold enrichment (6-mer frequency, TF over GST control)	1.24 fold enrichment (6-mer frequency, TF over GST control)	1.23 fold enrichment (6-mer frequency, TF over GST control)	1 fold enrichment (6-mer frequency, TF over GST control)	1.1 fold enrichment (6-mer frequency, TF over GST control)	1.17 fold enrichment (6-mer frequency, TF over GST control)	1.08 fold enrichment (6-mer frequency, TF over GST control)	1.16 fold enrichment (6-mer frequency, TF over GST control)	1.12 fold enrichment (6-mer frequency, TF over GST control)	1.14 fold enrichment (6-mer frequency, TF over GST control)	1.12 fold enrichment (6-mer frequency, TF over GST control)	1.06 fold enrichment (6-mer frequency, TF over GST control)	1.18 fold enrichment (6-mer frequency, TF over GST control)	1.08 fold enrichment (6-mer frequency, TF over GST control)	1.08 fold enrichment (6-mer frequency, TF over GST control)	1.12 fold enrichment (6-mer frequency, TF over GST control)	–	1.02 fold enrichment (6-mer frequency, TF over GST control)
